# Shown are actives, neighbours in structure and some others; about 2% of the full set was active somewhere.
# CHO-K1 Ca antag: nonselective inhibitor or artifact in parental CHO-K1 cells | inhibition, % at 3 µM | ATP-induced calcium, Fluo-8 fluorescence | AID 602250 | 0.6% of 360,000 active;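 active = inhibition above a per-plate cutoff, the plate's mean sample inhibition plus 3 SD, cut at about 24% in these data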;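 note: 0% = DMSO plus EC80 ATP and 100% = DMSO alone without ATP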
# M4 antag: blocks acetylcholine activation of human M4 receptor; P08173; CHO-hM4 cells, ACh EC80, Fluo-8 calcium fluorescence; inhibition, % at 3 µM; 0.73% of 360,000 active; AID 624125;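 active = inhibition above its plate's cutoff, the mean inhibition of sample wells plus 3 SD, cut at about 27% in these data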;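 note: 0% = acetylcholine EC80 with DMSO and 100% = DMSO without agonist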
# Target sequence (P08173 whole entry, looked up): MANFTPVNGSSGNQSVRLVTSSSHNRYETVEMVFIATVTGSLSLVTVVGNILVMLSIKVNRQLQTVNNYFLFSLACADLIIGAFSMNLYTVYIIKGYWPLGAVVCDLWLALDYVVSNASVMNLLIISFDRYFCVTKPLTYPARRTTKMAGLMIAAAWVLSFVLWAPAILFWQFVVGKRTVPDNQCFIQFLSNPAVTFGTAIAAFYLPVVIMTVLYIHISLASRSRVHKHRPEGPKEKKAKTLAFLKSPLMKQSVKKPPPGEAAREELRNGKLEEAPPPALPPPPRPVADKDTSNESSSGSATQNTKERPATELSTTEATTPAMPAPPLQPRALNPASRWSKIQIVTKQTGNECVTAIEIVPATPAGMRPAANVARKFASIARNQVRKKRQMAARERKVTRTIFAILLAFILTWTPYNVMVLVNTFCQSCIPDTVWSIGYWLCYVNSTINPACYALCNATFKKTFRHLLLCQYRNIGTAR
# M4 PAM: positive allosteric modulators of human muscarinic M4 receptor; P08173; CHO-K1 hM4/Gqi5, Fluo-8 calcium fluorescence, ACh EC20; 0% = ACh EC20, 100% = maximal ACh; activation, % at 3 µM; 0.4% of 360,000 active; AID 624126;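 active = activation above its plate's cutoff, the mean activation of sample wells plus 3 SD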
# CHO-K1 Ca PAM: M1 PAM counterscreen hit in parental CHO-K1 cells; ATP EC20, Fluo-8 calcium fluorescence; 0% at ATP EC20, 100% at ATP max; 0.02% of 360,000 active; activation, % at 3 µM;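 active = activation above the run cutoff, the mean activation of all test compounds plus 3 SD, cut at about 40% in these data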;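 note: peak over basal fluorescence ratio in a 140 s read after ATP addition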
# CHRM4 agonist: CHRM4 agonism in calcium assay; CHO-K1 hM4/Gqi5, Fluo-8 calcium fluorescence; vehicle 0%, full acetylcholine response 100%; activation, % at 3 µM; 0.14% of 360,000 active;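 active = activation above the run mean over all test wells plus 3 SD, cut at about 32% in these data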;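 note: peak over basal fluorescence ratio per well then scaled between controls; 0% = DMSO wells and 100% = acetylcholine at EC100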
# M1 ag parental: counter-screen for M1 agonists: effect in parental CHO-K1 cells; activation, % at 3 µM; 0.48% of 360,000 active; Fluo-8 calcium fluorescence; scaled to maximal ATP response, vehicle zero; in the data active = activation above about 15%;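 note: untransfected CHO-K1 host cells lacking M1 receptor as counterscreen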
# * marks the source's active call; other numbers are inactive results.
SMILES,CHO-K1 Ca antag,M4 antag,M4 PAM,CHO-K1 Ca PAM,CHRM4 agonist,M1 ag parental
Cc1ccc(-n2nc(C)c(C(C)(O)C(F)(F)F)c2N)cc1 (stereo not drawn),-15,-19,7,22,1,0
Cc1cc(N2CCOCC2)nc(NCc2ccccc2)n1,4,3,-9,-9,17,16*
CN(CCCCCCCCC(=O)/C=N/O)Cc1ccccc1,-8,73*,-40,12,1,1
Cn1c(SCC(=O)N/N=C/c2ccco2)nc2ccccc21,-10,-4,0,0,2,1
O=C(COC(=O)c1ccccc1O)Nc1ccc(S(=O)(=O)N2CCCCC2)cc1,11,4,-14,-12,23,6
O=C(NCCCNC(=O)c1cnccn1)c1ccc(Cl)c(Cl)c1,-3,60*,-14,-5,-3,1
Cc1ccc(NC(=O)Nc2ccc3c(c2)N(C)C(=O)CS3)cc1C,35*,18,-13,-6,24,13
CN1CCN(C2=CC3=CC(=C(C#N)C#N)CCC3CC2)CC1 (stereo not drawn),85*,71*,-31,-25,538*,522*
O=S(=O)(Nc1ccc(Cc2ccncc2)cc1)c1ccc(Cl)c(Cl)c1,-8,34*,-33,16,8,8
C(#Cc1ccccc1)CN1CCCCC1,-12,-7,1,18,2,3
COc1ccc(OC)c2c1C(=O)CC2C (stereo not drawn),-12,-11,-2,19,-1,1
CN(C)CCOCCOc1ccc(Cl)cc1C(C)(C)C,-16,-16,-12,9,16,4
Cc1cccc(N2CC(O)(c3cccs3)[N+]3=C2CCCC3)c1 (stereo not drawn),1,16,-9,-15,0,0
O=C(CCn1c(=O)sc2ccccc21)Nc1cccnc1,-3,3,22,7,2,1
CN1CCc2cc3c(c4c2C1CC41CCC(=NO)CC1)OCO3 (stereo not drawn),21,8,-2,-11,1,0
COc1ccc(OCC(O)Cn2c(=N)n(Cc3ccccc3)c3ccccc32)cc1 (stereo not drawn),-5,-6,-9,13,14,2
COCCCN(C(C)=O)c1nc(-c2ccccc2)cs1,2,-21,44*,21,2,1
COc1ccc(-c2[nH]c(-c3ccc(C)cc3)nc2SCC(=O)NCc2ccco2)cc1OC,-2,-24,21*,2,0,0
Cc1cc(C)nc(/N=C2\NC(=O)CC3C(=O)NCCN23)n1 (stereo not drawn),-12,-3,10,19,1,1
c1cnc2ncc3sccc3c2c1,-4,-3,-1,22,1,19*
COc1ccc2c(c1)cc(C(=O)O)n2C,-4,12,23,-4,0,0
O=[N+]([O-])c1ccc(N2CCC(O)CC2)nc1,29*,0,1,-16,1,0
C[C@H]1CN([C@@H](C)CO)C(=O)c2cc(Br)cnc2O[C@H]1CN(C)S(=O)(=O)c1ccccc1F,2,-10,6,-2,2,0
Cc1ccc(NC(=O)CS(=O)(=O)c2cn(CC(=O)N3CCOCC3)c3ccccc23)cc1,6,36*,25,-16,2,0
COC(=O)c1ccc(COC(=O)c2ccc(SC)cc2OC)cc1,11,-9,-3,12,4,20*
COc1cc(Nc2ncc3c(n2)CCN(C(=O)Nc2ccc(C(C)C)cc2)C3)cc(OC)c1OC,5,5,-7,1,9,3
COc1cc(C2C3=C(CC(C)(C)CC3=O)NC3=C2C(=O)c2ccccc23)ccc1O (stereo not drawn),-10,-5,16,1,3,0
Cc1sc2nc(CN3CCCC3)nc(N3CCN(C(=O)c4ccco4)CC3)c2c1C,-7,0,-6,14,2,0
CSCCC(NC(=O)c1ccc(Cl)cc1Cl)C(=O)NCc1ccccn1 (stereo not drawn),35*,-1,4,17,2,0
CCCCC(=O)NC(c1ccc(Cl)cc1)c1ccc2cccnc2c1O (stereo not drawn),-9,3,-4,16,6,5

# Screening data (PubChem BioAssay)
